The results in this text go back to ChEMBL document CHEMBL5308504, “Tm Shift (DSF) assay results for EUbOPEN Chemogenomics Library” (2023).

In assay [1] the target is Bromodomain-containing protein 4 (Homo sapiens) (UniProt O60885). To be noted: Compound concentration 20.0 uM, Protein concentration 2.0 uM, Result type QC Liability.
Assay [2] concerns the target T1, Transcription intermediary factor 1-alpha (Homo sapiens) (UniProt O15164).
T1 sequence (whole entry): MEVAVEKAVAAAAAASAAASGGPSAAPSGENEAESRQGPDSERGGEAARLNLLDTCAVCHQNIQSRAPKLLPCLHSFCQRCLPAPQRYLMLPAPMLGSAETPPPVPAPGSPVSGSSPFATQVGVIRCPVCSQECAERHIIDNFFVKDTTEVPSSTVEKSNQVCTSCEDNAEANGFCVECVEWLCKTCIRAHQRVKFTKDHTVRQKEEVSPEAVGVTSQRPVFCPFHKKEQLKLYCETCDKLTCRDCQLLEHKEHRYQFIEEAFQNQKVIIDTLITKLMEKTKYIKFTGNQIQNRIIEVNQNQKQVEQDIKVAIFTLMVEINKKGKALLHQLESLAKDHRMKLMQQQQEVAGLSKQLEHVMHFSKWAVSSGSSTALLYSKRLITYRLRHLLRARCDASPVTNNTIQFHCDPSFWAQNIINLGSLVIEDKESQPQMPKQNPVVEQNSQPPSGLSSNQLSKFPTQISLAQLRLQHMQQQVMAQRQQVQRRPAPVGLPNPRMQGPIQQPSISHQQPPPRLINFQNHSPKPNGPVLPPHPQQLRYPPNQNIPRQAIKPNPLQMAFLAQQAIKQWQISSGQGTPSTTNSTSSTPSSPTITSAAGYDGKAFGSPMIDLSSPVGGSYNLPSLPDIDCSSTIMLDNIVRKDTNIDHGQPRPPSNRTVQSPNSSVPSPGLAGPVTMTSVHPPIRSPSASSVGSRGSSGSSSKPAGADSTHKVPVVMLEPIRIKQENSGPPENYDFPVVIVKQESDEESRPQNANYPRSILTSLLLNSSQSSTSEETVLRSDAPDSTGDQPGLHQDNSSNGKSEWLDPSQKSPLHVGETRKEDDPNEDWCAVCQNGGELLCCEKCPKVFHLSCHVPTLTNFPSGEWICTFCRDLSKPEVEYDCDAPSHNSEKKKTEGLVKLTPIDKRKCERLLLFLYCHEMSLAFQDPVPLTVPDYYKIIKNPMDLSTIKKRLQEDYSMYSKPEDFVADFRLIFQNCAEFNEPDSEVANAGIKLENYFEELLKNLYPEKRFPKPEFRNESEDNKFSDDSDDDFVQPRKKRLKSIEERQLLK
Conditions: Compound concentration 20.0 uM, Protein concentration 2.0 uM, Result type QC Liability.

Where “and” joins values, the source holds several entries; their conditions need not be identical. Equal values may be shown once.

As for `CC(=O)c1ccc2c(c1)/C(=C(/NC1CCN(C)CC1)c1ccc3c(c1)OCO3)C(=O)N2`, the shift in melting temperature (ΔTm) was -0.52 °C in assay [1] and 0.21 °C in assay [2].

Take `C/C(=C\C(=O)Nc1ccccc1C(=O)O)c1ccc2ccccc2c1`: the ΔTm was -0.82 °C in assay [1] and 0.61 °C in assay [2].

For the molecule `COc1cc(-c2cncc(-c3ccc(N4CCN(C(C)C)CC4)cc3)c2C)cc(F)c1C(N)=O`, the thermal shift (ΔTm) is -2.5 °C in assay [1] and -3.06 °C in assay [2].

On to `Cc1cc2nc(N3CCC(C(=O)NC4CCCC4)CC3)n(C(C)C)c2cc1C`, for which the shift in melting temperature (ΔTm) was -0.57 °C in assay [1] and -0.87 °C in assay [2].

As for `C[C@H](NC(=O)c1cnc2n1[C@](C)(Cc1ccc(C#N)cc1)C(=O)N2c1cc(Cl)c(F)c(Cl)c1)C(=O)NC1(c2ccccn2)CC1`, the ΔTm was 5.21 °C in assay [1] and 0 °C in assay [2].

Consider `CC[C@H](CO)Nc1nc(Nc2cccc(-c3ccccn3)c2)c2ncn(C(C)C)c2n1`, for which the ΔTm was -1.32 °C in assay [1] and -3.54 °C in assay [2].

As for `CN1CCN(c2ccc(-n3cc(-c4ccncc4OCC4CCNCC4)cn3)cc2)CC1`, the ΔTm in assay [1] was -1.52 °C; in assay [2], -2.76 °C.

Regarding `CS(=O)(=O)CCNCc1ccc(-c2ccc3ncnc(Nc4ccc(OCc5cccc(F)c5)c(Cl)c4)c3c2)o1`, the ΔTm in assay [1] was -2.54 °C; in assay [2], -3.02 °C.

With `Cn1cncc1-c1cn(-c2cccc(C(=O)Nc3cccc(C(F)(F)F)c3)c2)nn1`, the ΔTm in assay [1] is -2.66 °C; in assay [2], -0.32 °C.

Turning to `O=C(Nc1ccc(Cl)c(-c2ccccn2)c1)c1cccc(COc2ccc(Br)cc2CNCCO)c1`, the ΔTm was -1.21 °C in assay [1] and -0.08 °C in assay [2].

As to `COC[C@@H](C)N[C@H]1CC[C@H](Nc2cc(-c3cccc(NCC4(C#N)CCOCC4)n3)c(Cl)cn2)CC1`, the ΔTm in assay [1] was -0.6 °C; in assay [2], -3.05 °C.

Regarding `CC[C@H](CC(=O)O)n1c(=O)c2ncccc2n(Cc2cn(C)c3cc(C)cc(C)c23)c1=O`, the ΔTm was -1.38 °C and -3.06 °C in assay [1]; 0.26 °C and -1.81 °C in assay [2].

In the case of `CN(C)c1ncc2cc(-c3ccc(-c4ncccc4F)cc3Cl)c(=O)n(C[C@H]3OC[C@H](N)CO3)c2n1`, the ΔTm in assay [1] was -2 °C; in assay [2], -2.59 °C.

For the molecule `Cc1nccn1-c1ccc(Sc2cccc(C3(C(N)=O)CCOCC3)c2)cc1`, the thermal shift (ΔTm) is -0.68 °C in assay [1] and -1.02 °C in assay [2].

With `C[S+]([O-])c1ccc(-c2nc(-c3cccc(I)c3)c(-c3ccncc3)[nH]2)cc1` (centres undefined), the ΔTm is -3.51 °C in assay [1] and -2.56 °C in assay [2].

Regarding `CC(C)(O)c1coc(S(=O)(=O)NC(=O)Nc2c3c(cc4c2CCC4)CCC3)c1`, the ΔTm in assay [1] was -0.92 °C; in assay [2] it was -0.55 °C.

For `COc1ccccc1N1CCN(c2ncnc3c2cnn3-c2ccccc2)CC1`, the ΔTm in assay [1] amounted to 0.01 °C; in assay [2], 0.1 °C.

With `Cn1c(C(=O)N[C@@H](CO)c2ccc(C(=O)O)cc2)cc2cc(Cl)ccc21`, the figures for the ΔTm in assay [1] and in assay [2] were 0.27 °C and 0.31 °C, respectively.

For `CN1Cc2nccc(-c3cn(C)nc3-c3ccc(F)cc3)c2C1=O`, the shift in melting temperature (ΔTm) in assay [1] was -1.27 °C; in assay [2], -1.67 °C.

In the case of `Clc1cccc(Nc2nccc(NCCCN3CCOCC3)n2)c1`, the figures for the ΔTm in assay [1] and in assay [2] were -3.15 °C and -3.59 °C, respectively.

In the case of `CCCNc1ccc2ncc(-c3ccncc3)n2n1`, the shift in melting temperature (ΔTm) was -0.06 °C in assay [1] and -2.61 °C in assay [2].

On to `C=C(F)C(=O)N1CCN(c2nc(OC[C@@H]3CCCN3C)nc3c2CCN(c2cccc4cccc(Cl)c24)C3)C[C@@H]1CC#N`, for which the ΔTm was 0.05 °C in assay [1] and -0.78 °C in assay [2].

As to `Cn1cc(C(=O)O)c2ccc(N3CCC(OCc4c(-c5c(Cl)cccc5Cl)noc4C4CC4)CC3)cc21`, the ΔTm in assay [1] is -1.74 °C; in assay [2], -2.91 °C.

Consider `Cc1ccc(-n2nc(C(C)(C)C)cc2NC(=O)Nc2ccc(OCCN3CCOCC3)c3ccccc23)cc1`, for which the ΔTm was 0 °C and -1.27 °C in assay [1]; -0.19 °C and -3.17 °C in assay [2].

Turning to `CC1CCN(C(=O)[C@H](CCn2cccc2C#N)NS(=O)(=O)c2cccc3[nH]ccc23)CC1`, the ΔTm in assay [1] and in assay [2] was 0.4 °C each time.

On to `CN[C@@H](C)C(=O)N[C@H]1CN(C(=O)CC(C)C)CC[C@H]2CC[C@@H](C(=O)NC(c3ccccc3)c3ccccc3)N2C1=O`, for which the figures for the thermal shift (ΔTm) in assay [1] and in assay [2] were -2.41 °C and -2.26 °C, respectively.

With `O=C(CCCN1CCC(O)(c2ccc(Cl)cc2)CC1)c1ccc(F)cc1`, the thermal shift (ΔTm) was -3.1 °C in assay [1] and -2.64 °C in assay [2].

Regarding `CN(C)C(=O)Cn1cc(-c2nc(C3(c4ccc(-c5cnc(N)nc5)cc4)CC3)no2)cn1`, the ΔTm in assay [1] was -1.16 °C; in assay [2], 0.32 °C.

Consider `COc1ccc(-c2csc(NC(=O)[C@H]3CCCCN3S(=O)(=O)c3ccc(C)cc3)n2)cc1`, for which the figures for the ΔTm in assay [1] and in assay [2] were 3.35 °C and -0.04 °C, respectively.

In the case of `C[C@@]1(Cc2ccc(C#N)cc2)C(=O)N(c2cc(Cl)cc(Cl)c2)c2ncc(C(=O)NC3(c4nc(C5CCC5)no4)CC3)n21`, the ΔTm is 10.3 °C in assay [1] and 0.39 °C in assay [2].

`CCCN1C(=O)c2ccc(Cl)cc2Nc2ncccc21`: the figures for the ΔTm in assay [1] and in assay [2] were 0.34 °C and 0.51 °C, respectively.

Turning to `CC(C)(c1ccc(OCc2cccc(COc3ccc(C(=N)N)cc3)c2)cc1)c1ccc(O[C@@H]2O[C@H](C(=O)O)[C@@H](O)[C@H](O)[C@H]2O)cc1`, the ΔTm in assay [1] was 0.58 °C; in assay [2] it was -5.37 °C.

`COc1cc(-c2cncc(-c3ccc(N4CCN(C(C)C)CC4)cc3)c2C)cc(F)c1C(=O)N1CCCC1`: the thermal shift (ΔTm) is -3.15 °C in assay [1] and -3.48 °C in assay [2].

Regarding `CN(C)[C@H]1CC[C@H](Nc2ncc3ncnc(Nc4ccc(F)c(Cl)c4)c3n2)CC1`, the thermal shift (ΔTm) in assay [1] is -0.7 °C; in assay [2] it was -1.12 °C.

`COc1cc(N2CCN(C)CC2)ccc1Nc1ncc2c(n1)N(C)c1ccccc1C(=O)N2CC(F)(F)F`: the values for the ΔTm in assay [1] and in assay [2] were -1.21 °C and -2.27 °C, respectively.

As for `CC#CC(=O)N1CCN(c2nc(-c3ccc(Oc4ccccc4)cc3)c(C(N)=O)s2)CC1`, the ΔTm in assay [1] was -3.96 °C; in assay [2], -3.1 °C.

For the molecule `CCCS(=O)(=O)N[C@H]1C[C@@H](N(C)c2ncnc3[nH]ccc23)C1`, the figures for the ΔTm in assay [1] and in assay [2] were -0.54 °C and -3.66 °C, respectively.
